# IEC-6 cytotox: counter-screen for KLF5 inhibitors: cytotoxicity in IEC-6 cells; IEC-6 cytotoxicity, luminescence viability; inhibition, % at 5 µM; hit rate 0.78% among 290,000; AID 1825; in the data active = inhibition above about 22%;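 also: 0% = plate median of test compound wells and 100% = cytotoxic reference compound wells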
# Ba/F3 V617F tox: lowers viability of Ba/F3 cells expressing EpoR and JAK2V617F. ATP luminescence. hit rate 1.1% among 220,000. inhibition, % at 5.6 µM. AID 1446;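 active = inhibition above the campaign mean plus 3 SD over all tested compounds, cut at about 24% in these data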;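 also: cytokine-independent growth of Ba/F3 cells driven by EpoR plus mutant JAK2; 0% = DMSO-treated cells and 100% = JAK inhibitor I control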
# aSyn UTR inh: MLPCN primary screen, SNCA 5' untranslated region | inhibition, % (tested at 7.5 µM) | hit rate 0.82% among 300,000 | alpha-synuclein 5'UTR reporter, inhibitor activity; in the data active = inhibition above about 60%; inconclusive = no clear call, values can overlap the other calls;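 also: H4 neuroglioblastoma cells stably carrying SNCA 5'UTR luciferase fusion; 0% = DMSO wells and 100% = positive control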
# KLF5 inh: inhibitors of KLF5 expression. DLD-1 KLF5 promoter-luciferase reporter, luminescence. inhibition, % at 5 µM. hit rate 0.23% among 290,000;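 active = inhibition above a per-plate limit of that plate's mean compound inhibition plus 3 SD, cut at about 60% in these data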;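 also: 0% = DMSO wells and 100% = LY294002 at 200 µM; higher means less KLF5 promoter-driven luciferase light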
# BaF3 tox: counter-screen for JAK2V617F inhibitors: parental Ba/F3 viability inhibitors | inhibition, % at 5.6 µM | AID 1486 | CellTiter-Glo ATP luminescence | hit rate 1.1% among 220,000;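 active = inhibition above a per-campaign cutoff, the mean inhibition of all tested compounds plus 3 SD, cut at about 27% in these data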;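 also: 0% = DMSO wells and 100% = JAK Inhibitor I control wells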
# APP transl inh: APP translation inhibition; SH-SY5Y APP 5'UTR-luciferase reporter, luminescence; inhibition, % at 2 µM; hit rate 0.82% among 190,000; AID 1285;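 active = inhibition above a set limit, derived from the sample mean plus 3 SD, cut at about 45% in these data; inconclusive = one replicate passes the limit while the other fails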
# An asterisk follows results filed as active; ? = inconclusive; / = not tested or not shown. The list is not random: actives were taken first. Their share in the collection is about 2.2%.
SMILES,IEC-6 cytotox,Ba/F3 V617F tox,aSyn UTR inh,KLF5 inh,BaF3 tox,APP transl inh
NNc1cc(C(=O)O)ccc1Cl,-2,-5,-10,-2,-3,/
Cc1ccc(N2CC(O)Cn3c2nc2c3c(=O)[nH]c(=O)n2C)cc1 (configuration not stated),-2,/,16,-27,/,/
CC(C)COc1ccc(C(=O)Nc2sc3c(c2C(=O)O)CC(C)(C)OC3)cc1,3,-3,63*,12,5,8
CN1/C(=C/c2cc[n+](C)c3ccccc23)C=Cc2ccccc21,-2,76*,/,11,63*,2
COc1ccc(NS(=O)(=O)c2cc(NC(=O)CC3CCCC3)ccc2N2CCOCC2)cc1,-4,7,23,-15,32*,14
CCC(=O)C1CCCN(C(=O)c2ccc(OC)c(OC3CCN(C(C)=O)CC3)c2)C1 (configuration not stated),-4,/,-8,-8,/,/
O=C1C=C(N2CCCCC2)c2ccccc2C1=O,/,/,122*,/,/,/
CCn1c(SCc2ccccc2)nnc1-c1cccs1,-11,41*,-13,-11,42*,-12
Cc1cc(C)c2cc(C=O)c(Cl)nc2c1,6,1,-7,-12,3,93*
CCc1ccc(Nc2cnn(C34CC5CC(CC(CC(=O)O)(C5)C3)C4)c(=O)c2Cl)cc1,-7,-1,-6,-13,3,57*
COc1ccc(CNC(=O)CSc2nnc(-c3cccnc3)n2N)cc1,0,6,28,5,82*,0
COc1c(O)c(O)c2oc(-c3ccccc3)cc(=O)c2c1OC,-3,2,-6,-23,-2,13
COc1ccc(/C=C(\NC(=O)c2ccc(C)cc2)C(=O)NCCCN2CCOCC2)cc1OC,4,/,9,8,/,/
Cc1ccccc1NC(=O)c1cnc2ccccn2c1=O,6,1,62*,-105,5,-104
O=C(NCc1ccc2c(c1)CCO2)Nc1cccc(C(F)(F)F)c1,0,-3,-27,-26,2,/
O=C(NNC(=O)c1cc(C(F)(F)F)cc(C(F)(F)F)c1)c1ccc(Cl)cc1,-1,-4,6,-16,62*,/
CC(=O)n1cc(/C=N/NC(=O)c2sc(C)nc2C)c2ccccc21,6,-2,-28,21,0,-7
Nc1cccc2c1C(=O)N(CCOc1ccc(F)cc1)C2=O,9,/,-118,-109,/,/
COc1cc(/C=N/NC(N)=S)cc(Br)c1OCc1ccccc1F,9,65*,-74,-20,53*,-20
COc1cc2c3nnc(-c4ccc(F)cc4)c-3cn(Cc3ccccc3F)c2cc1OC,-2,1,/,-15,4,53*
CCCCn1c(N)c(N(Cc2ccccc2OC)C(=O)C(C)Oc2ccc(Cl)cc2)c(=O)[nH]c1=O (configuration not stated),-4,/,-9,-6,/,/
COc1ccc2[nH]c3c(=O)n(CCCC(=O)NC4CCCCC4C)c(=S)[nH]c3c2c1 (configuration not stated),-14,/,21,-31,/,/
O=C(Nc1oc2ccccc2c(=O)c1-c1ccc(Br)cc1)c1ccco1,4,/,-8,-40,/,/
O=C(CSc1ccc2c(c1)OCCO2)Nc1ncc(Cl)cc1Cl,-2,-2,23,-7,4,46*
COc1cc(/C=C2\CC(C(C)(C)C)C/C(=C\c3cc(OC)c(OC)c(OC)c3)C2=O)cc(OC)c1OC (configuration not stated),-2,/,80*,-9,/,/
SMILES,IEC-6 cytotox,Ba/F3 V617F tox,aSyn UTR inh,KLF5 inh,BaF3 tox,APP transl inh
CNC(=O)c1c[nH]c2ccc(S(=O)(=O)Nc3cccc(SC)c3)cc2c1=O,4,/,-1,-11,/,/
CC(C)CCNCC(O)CON=C1c2ccccc2-c2ccccc21 (configuration not stated),-1,1,86*,-51,5,-23
N/C(=N\OC(=O)c1ccc([N+](=O)[O-])cc1)c1cccnc1,3,-3,-92,-32,2,-25
CCN(Cc1ccncc1)C(=S)Nc1ccc(Cl)cc1,2,24*,6,15,27*,-12
COc1ccc(C2Oc3ccccc3C3=C2C(c2cccs2)n2ncnc2N3)cc1 (configuration not stated),2,-1,56,8,8,37
Cc1ccc2[nH]c(=O)c(CN(Cc3cccs3)Cc3nnnn3Cc3ccccc3)cc2c1,-4,-1,6,-18,7,0
Fc1ccc(-c2ncc3ccccn23)cc1,-2,-3,-101,-48,3,-2
O=C1CCC(=O)N1c1ccc(-c2nc3ccccc3s2)cc1,-2,2,-120,-83,89*,-107
Cc1cccc(OCC(=O)Nc2cc(C)c(C)cc2O)c1,-2,-1,-112,-1,4,-14

# Compound activity as filed in PubChem BioAssay.
